Of roughly 7,900 targets only a part is listed; those with a hit were picked by preference. About 0.6% of all pairs of compound and target were hits. Unmarked numbers belong to inactive results.
Key:
Experiment in all cases: log2 fold change, soluble protein after heating vs DMSO (PISA); higher = thermal stabilisation; K562 cells, 10 uM, 30 min; active = over 0.2 and 3.5 SD of the protein, either way, in both replicates (recomputed)
[1] = compound: CC[C@@H]1C(=O)N(C)c2cnc(Nc3ccc(C(=O)NC4CCN(C)CC4)cc3OC)nc2N1C1CCCC1
How it was run: (§1)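 Thermal stability values are relative to control samples and come from duplicates. They are expressed as log2 fold changes. For measurement, K562 cells (2×10^6 cells/mL) received 10 μM compound for 30 min, and aliquots were heated for 3 min over 48°C-58°C, pooled, and extracted at 4°C in PBS with 0.5% NP-40. Soluble protein, the supernatant after 21,000xg for 90 min, was quantified by TMTpro 16plex LC-MS/MS with equalised channel sums.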

[2] = compound: CC[C@@H]1C(=O)N(C)c2cnc(Nc3ccc(C(=O)N[C@H]4CC[C@H](N5CCN(CC6CC6)CC5)CC4)cc3OC)nc2N1C(C)C [volasertib]
How it was run: as §1

[3] = compound: CC[C@H](C)N1C=C(C2=C(C=C(C=C21)C3=CN=C(C=C3)N4CCNCC4)C(=O)NCC5=C(C=C(NC5=O)C)C)C
How it was run: as §1

[4] = compound: CC[C@H](C)[C@@H](C(=O)N[C@@H]([C@@H](C)O)C(=O)N[C@@H](CC(C)C)C(=O)[C@]1(CO1)C)NC(=O)[C@H]([C@@H](C)CC)N(C)C(=O)C [epoxomicin]
How it was run: as §1

[5] = compound: CCn1c(C(=O)N(C2CC2)C2CC2)cc2c3c(ncn3C)c(Nc3cc(C)n(C)n3)nc21
How it was run: as §1

[6] = compound: CCn1cc(-c2ccnc3[nH]c(-c4cccc(CN(C)C)c4)cc23)c(-c2ccc(NC(=O)N(C)C)cc2)n1
How it was run: as §1

[7] = compound: CN(C)CC(=O)Nc1ccc2[nH]c(=O)c3ccccc3c2c1
How it was run: as §1

[8] = compound: CN(CCOC1=CC=C(C=C1)C[C@H]2C(=O)NC(=O)S2)C3=CC=CC=N3 (racemic) [rosiglitazone]
How it was run: as §1

[9] = compound: CN1C2=C(C3=C1C(=O)N(N=C3)CC4=CC(=CC=C4)N)SC(=C2)S(=O)C
How it was run: as §1

[10] = compound: CN1CCC(CNc2ccc3ncc(-c4cccc(OC(F)(F)F)c4)n3n2)CC1
How it was run: as §1

[11] = compound: CN1CCN(CCOc2cc(OC3CCOCC3)c3c(Nc4c(Cl)ccc5c4OCO5)ncnc3c2)CC1 [saracatinib]
How it was run: as §1

[12] = compound: CN1CCN(c2nc(C3=C(c4c[nH]c5ccccc45)C(=O)NC3=O)c3ccccc3n2)CC1 [sotrastaurin]
How it was run: as §1

[13] = compound: CN1CC[C@H](c2c(O)cc(O)c3c(=O)cc(-c4ccccc4Cl)oc23)[C@H](O)C1 [alvocidib]
How it was run: as §1

[14] = compound: CN1CCc2c(c3ccccc3n2Cc2ccc(C(=O)NO)cc2)C1 [Tubastatin A]
How it was run: as §1

[15] = compound: CNC(=O)C1=CC=CC=C1NC2=NC(=NC=C2Cl)NC3=C(C=C(C=C3)N4CCOCC4)OC
How it was run: as §1

[16] = compound: CNC(=O)c1ccc(Nc2ncc(C(F)(F)F)c(NCc3nccnc3N(C)S(C)(=O)=O)n2)cc1 [defactinib]
How it was run: as §1

[17] = compound: CNCc1ccc(-c2[nH]c3cc(F)cc4c3c2CCNC4=O)cc1 [rucaparib]
How it was run: as §1

[18] = compound: CNc1nc(-c2ccc3c(N)n[nH]c3c2)cc(N2C[C@@H](C(=O)NC3CCCCC3)CC[C@H]2C)n1
How it was run: as §1

[19] = compound: COC(=O)N[C@@H](C)CNc1nccc(-c2cn(C(C)C)nc2-c2cc(Cl)cc(NS(C)(=O)=O)c2F)n1 [encorafenib]
How it was run: as §1

[20] = compound: COC(=O)[C@H](CCSC)NC(=O)C1=C(C=C(C=C1)NC[C@H](CS)N)C2=CC=CC=C2
How it was run: as §1

Chain of UniProt P01112 (P01112 whole entry, looked up): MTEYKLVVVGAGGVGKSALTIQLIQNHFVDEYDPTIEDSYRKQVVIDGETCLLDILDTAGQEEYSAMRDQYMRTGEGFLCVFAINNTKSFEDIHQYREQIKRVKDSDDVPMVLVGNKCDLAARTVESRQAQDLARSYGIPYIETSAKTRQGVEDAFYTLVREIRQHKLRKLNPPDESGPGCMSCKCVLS
Chain of UniProt O00165 (O00165 whole entry, looked up): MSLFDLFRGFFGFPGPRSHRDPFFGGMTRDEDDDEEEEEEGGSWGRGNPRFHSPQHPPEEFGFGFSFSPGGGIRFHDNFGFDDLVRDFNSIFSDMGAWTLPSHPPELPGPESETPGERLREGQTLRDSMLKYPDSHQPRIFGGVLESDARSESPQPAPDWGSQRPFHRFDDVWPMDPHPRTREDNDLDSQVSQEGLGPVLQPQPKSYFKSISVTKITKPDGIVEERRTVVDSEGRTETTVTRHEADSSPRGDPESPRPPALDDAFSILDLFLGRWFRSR
Chain of UniProt Q53GQ0 (Q53GQ0 whole entry, looked up): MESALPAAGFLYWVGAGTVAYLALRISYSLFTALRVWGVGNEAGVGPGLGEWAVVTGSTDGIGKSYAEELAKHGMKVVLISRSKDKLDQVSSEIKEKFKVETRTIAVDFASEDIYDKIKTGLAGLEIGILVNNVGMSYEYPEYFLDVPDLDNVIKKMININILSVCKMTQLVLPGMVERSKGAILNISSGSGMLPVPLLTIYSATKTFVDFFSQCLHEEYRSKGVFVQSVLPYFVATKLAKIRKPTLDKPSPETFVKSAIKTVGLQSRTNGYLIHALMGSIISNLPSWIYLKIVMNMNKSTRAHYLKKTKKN
Chain of UniProt O15228 (O15228 whole entry, looked up): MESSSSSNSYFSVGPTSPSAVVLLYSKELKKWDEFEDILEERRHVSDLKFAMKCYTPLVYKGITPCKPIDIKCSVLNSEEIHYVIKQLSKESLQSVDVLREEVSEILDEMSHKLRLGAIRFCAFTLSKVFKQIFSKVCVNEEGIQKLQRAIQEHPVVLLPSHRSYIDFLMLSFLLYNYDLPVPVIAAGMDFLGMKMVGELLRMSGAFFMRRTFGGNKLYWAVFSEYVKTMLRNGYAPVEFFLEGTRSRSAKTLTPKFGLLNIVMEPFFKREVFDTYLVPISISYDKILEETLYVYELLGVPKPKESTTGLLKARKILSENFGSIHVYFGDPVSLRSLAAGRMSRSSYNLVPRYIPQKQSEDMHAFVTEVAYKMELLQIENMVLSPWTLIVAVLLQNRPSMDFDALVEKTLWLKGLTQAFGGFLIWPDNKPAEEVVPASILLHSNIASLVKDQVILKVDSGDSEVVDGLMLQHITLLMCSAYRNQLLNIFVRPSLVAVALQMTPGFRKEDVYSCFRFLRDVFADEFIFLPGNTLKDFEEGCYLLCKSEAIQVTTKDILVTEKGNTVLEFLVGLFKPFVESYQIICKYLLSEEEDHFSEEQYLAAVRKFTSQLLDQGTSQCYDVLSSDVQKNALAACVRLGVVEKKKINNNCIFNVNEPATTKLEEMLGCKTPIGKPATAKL
Chain of UniProt P46976 (P46976 whole entry, looked up): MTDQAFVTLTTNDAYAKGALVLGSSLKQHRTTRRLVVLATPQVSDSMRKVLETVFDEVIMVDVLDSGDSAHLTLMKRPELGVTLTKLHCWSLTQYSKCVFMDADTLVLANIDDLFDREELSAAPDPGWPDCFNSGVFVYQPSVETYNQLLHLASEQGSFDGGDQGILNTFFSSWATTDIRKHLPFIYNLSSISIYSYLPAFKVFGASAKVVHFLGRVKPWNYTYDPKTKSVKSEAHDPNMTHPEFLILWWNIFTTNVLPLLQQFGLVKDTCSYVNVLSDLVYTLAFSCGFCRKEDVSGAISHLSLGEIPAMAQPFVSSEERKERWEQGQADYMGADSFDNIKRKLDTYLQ
Chain of UniProt P08236 (P08236 whole entry, looked up): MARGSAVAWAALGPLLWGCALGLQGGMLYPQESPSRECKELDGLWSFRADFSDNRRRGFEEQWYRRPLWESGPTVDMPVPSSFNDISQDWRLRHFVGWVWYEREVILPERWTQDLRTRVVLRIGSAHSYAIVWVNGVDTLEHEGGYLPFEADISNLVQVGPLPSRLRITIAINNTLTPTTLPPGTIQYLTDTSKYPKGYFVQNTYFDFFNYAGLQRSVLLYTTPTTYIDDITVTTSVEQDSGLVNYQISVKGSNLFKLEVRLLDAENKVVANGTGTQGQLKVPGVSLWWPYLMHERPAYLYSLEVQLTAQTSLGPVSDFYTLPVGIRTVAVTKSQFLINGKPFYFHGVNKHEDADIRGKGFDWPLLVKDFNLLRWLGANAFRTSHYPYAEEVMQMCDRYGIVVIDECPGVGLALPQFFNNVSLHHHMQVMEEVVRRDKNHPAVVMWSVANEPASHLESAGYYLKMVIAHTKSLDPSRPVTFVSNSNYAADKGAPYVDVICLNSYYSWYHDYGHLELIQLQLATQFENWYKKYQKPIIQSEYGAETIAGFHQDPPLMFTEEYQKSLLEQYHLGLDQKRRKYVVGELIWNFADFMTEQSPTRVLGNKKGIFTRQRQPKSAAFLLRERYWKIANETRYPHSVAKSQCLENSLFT
Chain of UniProt P52597 (P52597 whole entry, looked up): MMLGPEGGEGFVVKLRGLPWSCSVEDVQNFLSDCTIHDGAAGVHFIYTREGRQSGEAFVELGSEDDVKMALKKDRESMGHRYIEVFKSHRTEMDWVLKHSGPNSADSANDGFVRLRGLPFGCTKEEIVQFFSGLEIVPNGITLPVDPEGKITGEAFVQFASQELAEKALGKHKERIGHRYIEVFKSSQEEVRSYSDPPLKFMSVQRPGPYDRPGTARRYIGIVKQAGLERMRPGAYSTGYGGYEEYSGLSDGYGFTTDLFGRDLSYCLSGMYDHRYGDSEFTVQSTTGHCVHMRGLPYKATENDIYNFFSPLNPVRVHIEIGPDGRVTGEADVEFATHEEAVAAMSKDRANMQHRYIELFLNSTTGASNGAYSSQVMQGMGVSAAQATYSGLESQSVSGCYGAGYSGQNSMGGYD
Chain of UniProt P04035 (P04035 whole entry, looked up): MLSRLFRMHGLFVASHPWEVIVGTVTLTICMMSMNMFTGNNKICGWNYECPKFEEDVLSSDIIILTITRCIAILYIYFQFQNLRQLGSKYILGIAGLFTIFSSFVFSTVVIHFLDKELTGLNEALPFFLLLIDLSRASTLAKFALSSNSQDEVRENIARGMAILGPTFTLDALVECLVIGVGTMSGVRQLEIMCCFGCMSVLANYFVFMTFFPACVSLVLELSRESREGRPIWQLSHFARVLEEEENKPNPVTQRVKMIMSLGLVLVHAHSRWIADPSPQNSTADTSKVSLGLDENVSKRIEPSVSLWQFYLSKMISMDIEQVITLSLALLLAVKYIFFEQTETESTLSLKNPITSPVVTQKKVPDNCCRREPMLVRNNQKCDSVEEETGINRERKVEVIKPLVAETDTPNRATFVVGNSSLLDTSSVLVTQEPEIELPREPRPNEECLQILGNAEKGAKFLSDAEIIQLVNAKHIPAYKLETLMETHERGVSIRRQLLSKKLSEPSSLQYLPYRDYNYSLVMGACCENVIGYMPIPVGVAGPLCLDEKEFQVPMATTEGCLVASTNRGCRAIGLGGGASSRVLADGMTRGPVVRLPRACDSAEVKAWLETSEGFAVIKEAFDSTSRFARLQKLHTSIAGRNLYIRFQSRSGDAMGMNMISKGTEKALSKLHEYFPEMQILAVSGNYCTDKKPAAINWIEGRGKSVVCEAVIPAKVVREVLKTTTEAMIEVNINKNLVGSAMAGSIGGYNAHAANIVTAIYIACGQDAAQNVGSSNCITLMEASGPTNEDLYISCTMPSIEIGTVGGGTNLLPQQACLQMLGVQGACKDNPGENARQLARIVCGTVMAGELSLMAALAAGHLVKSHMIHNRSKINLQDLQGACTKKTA
Chain of UniProt P16278 (P16278 whole entry, looked up): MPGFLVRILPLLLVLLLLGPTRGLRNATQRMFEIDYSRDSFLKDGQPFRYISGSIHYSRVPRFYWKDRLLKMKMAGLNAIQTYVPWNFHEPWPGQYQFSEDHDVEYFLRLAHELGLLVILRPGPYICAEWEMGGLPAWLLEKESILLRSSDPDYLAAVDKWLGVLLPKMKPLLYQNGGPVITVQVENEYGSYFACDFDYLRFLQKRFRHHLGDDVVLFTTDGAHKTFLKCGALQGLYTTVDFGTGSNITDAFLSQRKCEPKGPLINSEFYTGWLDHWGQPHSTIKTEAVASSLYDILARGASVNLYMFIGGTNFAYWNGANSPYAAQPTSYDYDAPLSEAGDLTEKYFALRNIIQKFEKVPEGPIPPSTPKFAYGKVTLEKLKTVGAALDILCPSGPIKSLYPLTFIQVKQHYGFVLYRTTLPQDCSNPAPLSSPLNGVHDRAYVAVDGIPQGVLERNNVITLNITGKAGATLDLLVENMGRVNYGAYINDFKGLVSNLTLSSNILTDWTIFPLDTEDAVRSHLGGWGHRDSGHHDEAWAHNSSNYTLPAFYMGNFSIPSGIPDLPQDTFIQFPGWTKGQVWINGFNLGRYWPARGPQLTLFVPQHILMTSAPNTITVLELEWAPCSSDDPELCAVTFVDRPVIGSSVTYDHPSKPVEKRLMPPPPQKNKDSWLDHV
Chain of UniProt P15104 (P15104 whole entry, looked up): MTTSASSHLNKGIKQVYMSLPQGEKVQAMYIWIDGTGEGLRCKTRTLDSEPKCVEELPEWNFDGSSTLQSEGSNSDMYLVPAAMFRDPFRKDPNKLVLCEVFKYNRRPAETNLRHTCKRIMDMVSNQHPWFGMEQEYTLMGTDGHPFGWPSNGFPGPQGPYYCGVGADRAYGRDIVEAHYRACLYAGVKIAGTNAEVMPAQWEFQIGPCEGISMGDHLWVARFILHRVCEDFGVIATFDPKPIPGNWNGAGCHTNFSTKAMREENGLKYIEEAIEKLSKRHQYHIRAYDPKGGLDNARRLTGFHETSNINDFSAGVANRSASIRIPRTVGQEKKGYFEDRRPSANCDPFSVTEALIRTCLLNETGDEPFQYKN

Target	log2 fold change [1]	log2 fold change [2]	log2 fold change [3]	log2 fold change [4]	log2 fold change [5]	log2 fold change [6]	log2 fold change [7]	log2 fold change [8]	log2 fold change [9]	log2 fold change [10]	log2 fold change [11]	log2 fold change [12]	log2 fold change [13]	log2 fold change [14]	log2 fold change [15]	log2 fold change [16]	log2 fold change [17]	log2 fold change [18]	log2 fold change [19]	log2 fold change [20]
GNS (UniProt P15586)	-0.272 (active)	-0.181	-0.045	-0.012	0.018	-0.003	-0.007	-0.005	-0.016	-0.408 (active)	0.014	0.041	-0.022	-0.012	-0.007	-0.011	0	-0.034	0.009	-0.009
GYG1 (UniProt P46976)	0.107	0.338	0	-0.104	0.011	-0.045	0.019	-0.045	0.016	-0.011	-0.03	-0.425	-0.046	0.033	0.091	-0.042	0.062	0.038	0.083	0.013
GUSB (UniProt P08236)	-0.104	0.067	0.354	-0.053	-0.151	-0.026	-0.001	-0.041	-0.028	0.001	0.03	-0.004	0.021	-0.054	0.045	-0.055	0.048	-0.039	0.128	0.029
HSD17B12 (UniProt Q53GQ0)	-0.046	-0.183	0	-0.013	-0.036	-0.104	0.01	-0.016	-0.039	0.037	-0.037	0.151	-0.082	-0.007	0.005	-0.024	-0.043	0.038	0.027	0.013
GLB1 (UniProt P16278)	-0.707 (active)	-1.11 (active)	0.007	-0.01	0.038	0.057	0.002	-0.023	0.037	-0.751 (active)	-0.011	0.059	-0.018	-0.032	0.034	0.004	0	0.002	0.003	0.036
HMGCR isoform 3 (UniProt P04035)	-0.007	-0.019	-0.07	0.356 (active)	-0.04	0.015	-0.023	-0.006	-0.009	0.272	0.002	-0.287	-0.021	0.33 (active)	-0.133	-0.004	-0.208	-0.024	0.094	0.146
GNPAT (UniProt O15228)	-0.065	-0.149	-0.02	0.04	0.044	-0.066	-0.027	0.066	-0.084	-0.354 (active)	0.01	0.077	-0.073	-0.047	0.045	-0.035	-0.06	-0.041	0.001	-0.027
HNRNPF (UniProt P52597)	-0.049	-0.587 (active)	0.128	0.009	-0.066	-0.027	0.051	0.037	0.052	-0.153	-0.042	-0.121	-0.088	0.086	0.004	-0.253	0.098	0.004	0.119	-0.06
FNTA (UniProt P49354)	0.123	0.362 (active)	0.006	0.019	0.032	-0.074	0.012	0.036	-0.03	0.015	0.084	0.141	-0.006	-0.068	-0.028	0.019	-0.243	-0.016	-0.239	0.561 (active)
GSTM4 (UniProt Q03013)	0.202	0.095	0.039	-0.009	0.036	-0.063	0.025	-0.24	-0.054	-0.182	-0.106	-0.066	-0.065	-0.044	0.003	-0.086	-0.385 (active)	0.06	-0.238	0.093
HRAS (UniProt P01112)	-0.014	0.057	-0.028	0.104	0.007	-0.082	-0.125	-0.159	-0.033	0.048	0.002	0.091	-0.075	0.014	-0.015	-0.012	0.072	0.077	-0.042	0.062
GLUL (UniProt P15104)	0.049	0.113	-0.041	0.081	0.045	0.014	-0.032	-0.022	-0.032	0.017	0.012	-0.058	0.026	0.048	0.142	0.036	-0.039	-0.153	-0.02	0.038
HEXB (UniProt P07686)	-0.426 (active)	-0.396 (active)	-0.013	-0.006	0.031	0.019	0	-0.008	-0.047	-0.563 (active)	0	0.029	-0.004	-0.101	0.017	-0.002	-0.078	-0.033	0.01	-0.001
HSPA8 (UniProt E9PK54)	0.041	0.213	-0.003	-0.252	0.03	0.131	-0.06	0.042	0.11	0.128	-0.058	-0.054	0.332	-0.003	0.072	-0.012	-0.287	-0.033	0.051	0.048
HDGFL2 (UniProt Q7Z4V5)	-0.019	0.014	-0.043	0.012	-0.006	0.015	-0.011	-0.004	0.006	-0.033	0.01	0.119	0.007	0.013	-0.061	-0.07	-0.051	-0.058	-0.016	0.036
HAX1 (UniProt O00165)	-0.087	-0.393 (active)	-0.011	-0.018	-0.031	0.084	0.05	0.023	0.012	-0.584 (active)	-0.067	-0.106	-0.015	0.015	-0.14	-0.008	0.082	0.051	0.045	-0.013
